Assay results: PubChem BioAssay AID720511 (Broad Institute, 2013)
Values joined by “and” are separate entries in the source; they are usually repeats but may differ in a detail not shown here. Identical values can stand only once. Out of some 350,000 compounds screened, about 1,300 (0.37%) were called active. This is one part of a sample in which actives are shown more often than they occur.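 How the source made its calls: active means mean added fluorescence quench of at least 8% versus neutral control, with both replicates also reaching 8%; inconclusive means only one of the mean or replicate conditions met; inactive means mean below 8% and not both replicates reaching 8%.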

Assay: F508del CFTR correction, initial screen, CFBE line, single point (AID 720511);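 further: cells transiently co-express mutant CFTR-F508del with the halide-sensitive YFP; corrector assay measuring rescue of mutant channel to the surface after 24 h compound exposure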
Conditions: CFBE cells, YFP halide quenching, at 7.58 µM, hits give high values, % fluorescence drop versus neutral controls, stimulated with forskolin plus potentiator P3

Activity (quench increase), inactive:
CNC(=O)c1cccc2nc3ccccc3nc12 -0.402%
COCC(=O)N1CC[C@H]2[C@H](CO)Nc3ccc(-c4ccc(C(=O)N(C)C)cc4)cc3[C@H]21 -0.359%
COc1ccc(S(=O)(=O)N(C)C[C@H]2Oc3ccc(NS(=O)(=O)c4ccc(C)cc4)cc3CC(=O)N([C@@H](C)CO)C[C@@H]2C)cc1 -1.33%
C[C@@H]1CN([C@H](C)CO)C(=O)Cc2cc(NC(=O)Nc3ccccc3)ccc2O[C@H]1CN(C)Cc1ccc(Cl)c(Cl)c1 -0.242%
COc1ccc(S(=O)(=O)Nc2ccc3c(c2)C(=O)N([C@@H](C)CO)C[C@@H](C)[C@H](CN(C)C(=O)Nc2ccc(C(F)(F)F)cc2)OCCCC[C@@H](C)O3)cc1 -1.09%
C[C@@H]1CN([C@H](C)CO)C(=O)Cc2cc(NC(=O)NC3CCCCC3)ccc2O[C@H]1CN(C)S(C)(=O)=O 0.525% and 3.05%
CO[C@H]1CN(C)C(=O)c2ccc(NS(=O)(=O)c3ccccc3C)cc2OC[C@H](C)NC[C@H]1C -0.483%
COc1ccc(S(=O)(=O)Nc2ccc3c(c2)C(=O)N([C@H](C)CO)C[C@H](C)[C@@H](CN(C)Cc2ccc(-c4ccccc4)cc2)O3)cc1 1.93%
C[C@H]1CN([C@@H](C)CO)C(=O)c2cc(/C=C/c3ccccc3)cnc2O[C@@H]1CN(C)C(=O)c1ccc(F)cc1 -2.58%
O=C(C[C@H]1C[C@@H]2c3cc(NC(=O)CC4CC4)ccc3O[C@@H]2[C@H](CO)O1)NCc1ccccn1 -1.26%
S=c1[nH]nc(-c2ccc(Cl)cc2)n1CC1CCCO1 (stereo unspecified) -0.339%
CS(=O)(=O)Nc1ccc2c(c1)[C@H]1C[C@H](CC(=O)NCc3ccc(Oc4ccccc4)cc3)O[C@H](CO)[C@H]1O2 4.1%
Cc1ccc(S(=O)(=O)N[C@@H]2CC[C@H](CCn3cc(-c4cccc(F)c4)nn3)O[C@@H]2CO)cc1 -2.65%
Cc1cccc(CNS(=O)(=O)c2ccc(-c3cnc(C4CC4)o3)cc2)c1 2.12%
CCC(=O)N1CC2(CN(Cc3cccnc3)C2)c2c(n(C)c3cc(OC)ccc23)[C@@H]1CO -0.0075%
C/C=C/c1ccc2c(c1)O[C@@H](CN(C)C(=O)c1ccccn1)[C@H](C)CN([C@@H](C)CO)S2(=O)=O -2.18%
CC(=O)Nc1ccc(S(=O)(=O)N(C)c2nc3ccccc3nc2Cl)cc1 2.1%
COc1cccc(-c2cnc3c(NC(C)=O)cc(-c4cccc(NC(C)=O)c4)cn23)c1 -0.356%
CCOC(=O)N1CCN(S(=O)(=O)c2ccc(Br)cc2)CC1 -1.86%
C[C@H](NC(=O)C[C@@H]1C[C@@H]2c3cc(NS(=O)(=O)c4ccc(F)cc4)ccc3O[C@@H]2[C@@H](CO)O1)c1ccccc1 0.793%
O=C(C1CCOCC1)N1CC(=O)N2[C@H](CO)[C@@H](c3ccc(C#CC4CCCC4)cc3)[C@H]2C1 -0.867%
COc1ccc2c(C)c(CCC(=O)NC3CC3)c(=O)oc2c1C 2.05%
CN1C(=O)c2cc(NC(=O)c3ccccc3)ccc2OC[C@@H]2O[C@H](CC(=O)NCC3CC3)CC[C@@H]21 -1.16%
COc1ccc(CN(C)C[C@@H]2OCCCC[C@@H](C)Oc3ccc(NC(=O)Nc4ccc(OC)cc4)cc3C(=O)N([C@@H](C)CO)C[C@@H]2C)cc1 -0.139%
COc1ccc(-c2c(C)cc3oc(=O)cc(-c4ccccc4)c3c2C)cc1C=O 0.386%
CC(C)NC(=O)N(C)C[C@H]1Oc2ccc(NC(=O)Cn3cnnn3)cc2CC(=O)N([C@H](C)CO)C[C@H]1C -1.17%
C[C@@H]1CCCCO[C@@H](CN(C)S(=O)(=O)c2ccccc2)[C@H](C)CN([C@H](C)CO)C(=O)c2cc(NC(=O)Nc3ccc4c(c3)OCO4)ccc2O1 0.334%
C/C=C/c1ccc([C@H]2[C@@H](CNC(C)C)N(c3nc(CC)cs3)[C@H]2CO)cc1 2.62%
C[C@@H]1CN([C@H](C)CO)C(=O)Cc2cc(NC(=O)Nc3ccccc3)ccc2O[C@@H]1CN(C)Cc1ccc(C(F)(F)F)cc1 0.116%
COc1cccc(NC(=O)COc2cc(C)cc3oc(=O)cc(C)c23)c1 2.8%
Cc1c(CCC(=O)O)c(=O)oc2cc(OCc3ccc(Br)cc3)ccc12 0.947%
COc1ccc(C(=O)N/N=C(\C)CC(=O)Nc2ccc(Cl)cn2)cc1 0.068%
Cc1ccc(S(=O)(=O)N[C@H]2CC[C@@H](CC(=O)N3CCc4ccccc4C3)O[C@H]2CO)cc1 -3.27%
COC(=O)COc1cccc2c(=O)n(CC(=O)NCCc3ccc(OC)c(OC)c3)ccc12 -1.22%
COc1ccc(NC(=O)C2Cc3c(-c4ccc(Cl)cc4)ccnc3O2)cc1 (stereo unspecified) -2.37%
CC(=O)N(C)C[C@H]1Oc2ncc(-c3cccc(F)c3)cc2C(=O)N([C@@H](C)CO)C[C@H]1C -3.71%

Activity (quench increase), active:
C[C@H]1CN([C@@H](C)CO)C(=O)c2cccc(NC(=O)Nc3ccc(C(F)(F)F)cc3)c2O[C@H]1CN(C)C(=O)NC1CCCCC1 8.85%
Cc1nnc(NC(=O)CSc2nccn2-c2cccc(C)c2C)s1 8.52%
CC(=O)Nc1ccc(Nc2c3ccccc3nc3ccccc23)cc1 10.8%
CCCN1[C@H](C(=O)N2CCOCC2)[C@@H](CO)[C@@H]2Cn3c(ccc(/C=C/c4ccccc4)c3=O)[C@@H]21 9.23%
CC(C)Cc1ccc(-c2cc3nc(NCc4cccc(Cl)c4)ccn3n2)cc1 8.67%
O=C(NCCC1CCCCN1S(=O)(=O)c1cccs1)C(=O)Nc1ccc(F)cc1F (stereo unspecified) 8.8%
CCC(=O)c1ccc(OCC(=O)OCC(=O)N2CCc3ccccc3C2)cc1 33.2%
CC(C)(C)C(=O)OCc1nc(-c2ccc(O)c(O)c2)cs1 8.8%
Cc1c(CCC(=O)O)c(=O)oc2c(C)c(OCc3ccccc3Cl)ccc12 9.04%
COc1ccc(-c2c(C)cc3oc(=O)cc(-c4ccccc4)c3c2C)cc1OC 9.4%
